Sampled rows, rich in hits. Any-hit rate of the full collection: about 22%.
CYP2C9 inh – blockers of cytochrome P450 2C9 activity – biochemical, luminescence, ADME assay, primary screen. AID 777, 2007. inhibition, % at 5 µM. CYP2C9 Supersomes, luciferin-H conversion. P11712. 96,000 tested, 20% active;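 active = blocking of liver enzyme CYP2C9 beyond about 50% at 5 µM, limit read from the data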
F-actin modifier – modifiers of F-actin cytoskeleton organization, primary screen, imaging, HUVEC, phalloidin staining, high-content imaging. 91,000 tested, 0.18% active. inhibition, % at 2 µM. HUVEC TNFa F-actin phalloidin imaging;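 active = inhibition above the batch mean plus 3 SD and confirmed as a hit by visual image inspection, cut at about 30% in these data, passing the limit was not always enough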
E-sel TNF inh – E-selectin induction blockers in HUVEC – imaging, immunofluorescence, high content, primary screen; HUVEC TNFa-induced E-selectin immunofluorescence; inhibition, % at 2 µM; 120,000 tested, 0.71% active; AID 1246, 2008;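 active = inhibition above the batch mean plus 3 SD, and confirmed as a hit on visual image review, cut at about 43% in these data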;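 note: 0% = TNF-stimulated DMSO wells and 100% = unstimulated control wells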
CYP2C19 activ – human CYP2C19 activators, primary screen, biochemical, luminescence; recombinant CYP2C19, luciferin-H EGE luminescence; stronger effect = higher value; 0 = fully inhibited enzyme, 1 = untreated enzyme; activation factor at 5 µM; Cytochrome P450 2C19 (Homo sapiens), P33261; 96,000 tested, under 10 active;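 active = activation factor of at least 2 at 5 µM in the primary screen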;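 note: 0 = wells with 2.5 mM tranylcypromine and 1 = vehicle-only wells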
Target sequence (P33261 whole entry, looked up): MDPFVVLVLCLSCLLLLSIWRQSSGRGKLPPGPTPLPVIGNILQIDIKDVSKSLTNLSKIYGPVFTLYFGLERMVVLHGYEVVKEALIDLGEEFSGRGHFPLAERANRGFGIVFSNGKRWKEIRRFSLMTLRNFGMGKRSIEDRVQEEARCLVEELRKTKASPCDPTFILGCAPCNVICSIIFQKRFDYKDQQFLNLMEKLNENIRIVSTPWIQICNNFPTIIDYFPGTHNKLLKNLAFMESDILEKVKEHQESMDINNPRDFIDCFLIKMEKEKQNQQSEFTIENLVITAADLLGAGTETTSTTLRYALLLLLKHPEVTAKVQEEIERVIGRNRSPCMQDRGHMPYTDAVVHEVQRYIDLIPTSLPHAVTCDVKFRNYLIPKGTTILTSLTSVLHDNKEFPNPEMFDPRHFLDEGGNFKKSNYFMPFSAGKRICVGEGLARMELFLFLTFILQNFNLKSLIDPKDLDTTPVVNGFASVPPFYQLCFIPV
CYP2C19 inhib – blockers of cytochrome P450 2C19 activity – biochemical, luminescence, ADME assay, primary screen. inhibition, % at 5 µM. AID 778, 2007. CYP2C19 Supersomes, luciferin-H EGE luminescence, 30 min. 96,000 tested, 21% active;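 active = CYP2C19 inhibition above a set limit at 5 µM in the primary screen, cut at about 50% in these data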;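 note: plate controls were negative control wells for no effect and 2.5 mM tranylcypromine positive control for full effect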
CYP2C9 activ – human CYP2C9 activators, primary screen, biochemical, luminescence; Cytochrome P450 2C9 (Homo sapiens), P11712; recombinant CYP2C9, luciferin-H conversion; stronger effect = higher value; factor 1 = untreated enzyme, 0 = blocked; activation factor at 5 µM; 96,000 tested, 1.4% active;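 active = activation factor of 2 or more for CYP2C9 at a 5 µM dose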;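 note: 0 = sulfaphenazole-blocked wells and 1 = vehicle-only wells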
* marks the source's active call; other numbers are inactive results.

COc1ccc(-c2nc(-c3ccccc3)c(-c3cc([N+](=O)[O-])ccc3C)[nH]2)cc1O was read as CYP2C9 inh 74*, F-actin modifier -4, E-sel TNF inh -17, CYP2C19 activ 0.2, CYP2C19 inhib 77* and CYP2C9 activ 0.3.
For Cc1cc(C)cc(OCCCCCNCCO)c1 the results were F-actin modifier 12 and E-sel TNF inh -31.
Cc1c(C(=O)OCCN2CCCCC2)oc2ccccc12 was read as CYP2C9 inh 2, F-actin modifier 21, CYP2C19 activ 0.8, CYP2C19 inhib 20 and CYP2C9 activ 1.
`COc1cccc(-c2nc(CS(=O)(=O)c3ccccc3)no2)c1` gave CYP2C9 inh 32, F-actin modifier 6, E-sel TNF inh -15, CYP2C19 activ 0.6, CYP2C19 inhib 43 and CYP2C9 activ 0.7.
Screening CCc1ccccc1Nc1nc(N)nc(CSCC(=O)c2cc(C)n(C)c2C)n1 returned CYP2C9 inh 66*, F-actin modifier -1, CYP2C19 activ 0.1, CYP2C19 inhib 85* and CYP2C9 activ 0.3.
Screening CCc1c(C)c2ccc(OCC(N)=O)cc2oc1=O returned CYP2C9 inh 38, F-actin modifier 0, E-sel TNF inh -3, CYP2C19 activ 1.1, CYP2C19 inhib -7 and CYP2C9 activ 0.6.
Screening C=C(C)CSc1nc2ccccc2[nH]1 returned E-sel TNF inh -9.
Screening O=C(Cc1ccccc1)N/N=C/c1ccccc1F returned E-sel TNF inh -23.
`CCCCOc1ccc(-c2[nH]ncc2C=O)cc1` gave E-sel TNF inh -32.
For N#CCCCN1C(=O)C(O)(CC(=O)c2ccc3c(c2)OCCO3)c2ccccc21 (stereo not drawn) the results were CYP2C9 inh 33, F-actin modifier -2, E-sel TNF inh -6, CYP2C19 activ 0.8, CYP2C19 inhib 20 and CYP2C9 activ 0.7.
O=C(Nc1ccccc1OC(F)F)c1ccccc1 was read as CYP2C9 inh -19, F-actin modifier -2, E-sel TNF inh 16, CYP2C19 activ 0.9, CYP2C19 inhib 6 and CYP2C9 activ 1.2.
Screening CCCCOn1c(C)c(C(=O)OCC)c2c3no[n+]([O-])c3ccc21 returned CYP2C9 inh 62*, F-actin modifier -22, E-sel TNF inh -7, CYP2C19 activ 0.6, CYP2C19 inhib 45 and CYP2C9 activ 0.4.
`CCNC(=O)OCC12CC3CC(CC(C3)C1)C2` gave E-sel TNF inh -16.
`O=C(COc1ccccc1)N/N=C/c1ccc([N+](=O)[O-])o1` gave E-sel TNF inh -27.
Screening CCOC(=O)C1CCN(C(c2ccccn2)c2c(C)[nH]c3ccccc23)CC1 (stereo not drawn) returned CYP2C9 inh -6, F-actin modifier -16, E-sel TNF inh 6, CYP2C19 activ 0.6, CYP2C19 inhib 43 and CYP2C9 activ 1.1.
Screening COCCn1c(C)cc(C2=NNC(=Nc3ccccc3F)SC2)c1C returned CYP2C9 inh 38, F-actin modifier -2, E-sel TNF inh 13, CYP2C19 activ 0.5, CYP2C19 inhib 53* and CYP2C9 activ 0.6.
`CCCCCNC(=O)c1ccc2c(=O)[nH]c3c(C(=O)NCC4CCCO4)sc(=S)n3c2c1` (stereo not drawn) gave CYP2C9 inh 95*, F-actin modifier -2, E-sel TNF inh -35, CYP2C19 activ 0.7, CYP2C19 inhib 35 and CYP2C9 activ 0.1.
For CCOC(=O)c1cc2cc(OC)ccc2[nH]1 the results were CYP2C9 inh 13, F-actin modifier 8, E-sel TNF inh -4, CYP2C19 activ 0.6, CYP2C19 inhib 38 and CYP2C9 activ 0.9.
`CN(CCC#N)C(=O)CSc1ncnc2sc(-c3ccccc3)cc12` gave CYP2C9 inh 50*, F-actin modifier 1, E-sel TNF inh 2, CYP2C19 activ 0.6, CYP2C19 inhib 40 and CYP2C9 activ 0.5.
For CC(C)(C)c1cc(C(=O)N/N=C/c2ccc(F)cc2)n(-c2ccccc2)n1 the results were CYP2C9 inh 65*, F-actin modifier -4, E-sel TNF inh -28, CYP2C19 activ 0.6, CYP2C19 inhib 44 and CYP2C9 activ 0.4.
For CN1CC=C2C(C#N)=C(N)C(C#N)(C#N)C(Cc3ccccc3)C2C1 (stereo not drawn) the results were CYP2C9 inh 44, F-actin modifier 35, E-sel TNF inh -1, CYP2C19 activ 0.6, CYP2C19 inhib 40 and CYP2C9 activ 0.6.
Screening CCOc1c2ccc(C(=O)NCCc3cccs3)cc2nn1CC returned CYP2C9 inh -7, F-actin modifier -18, E-sel TNF inh -7, CYP2C19 activ 1, CYP2C19 inhib -1 and CYP2C9 activ 1.1.
CCOC(=O)CSc1nc2sc(C)c(C)c2c(=O)[nH]1 was read as CYP2C9 inh 21, F-actin modifier -12, E-sel TNF inh 18, CYP2C19 activ 0.7, CYP2C19 inhib 26 and CYP2C9 activ 0.8.
`CCCCCCNC(=O)c1c(N)n(/N=C/c2ccco2)c2nc3ccccc3nc12` gave F-actin modifier -1 and E-sel TNF inh -12.
Screening CCc1ccc(CNc2ccc(N3CCN(C(C)=O)CC3)cc2)cc1 returned CYP2C9 inh 38, F-actin modifier 2, E-sel TNF inh -10, CYP2C19 activ 0.4, CYP2C19 inhib 56* and CYP2C9 activ 0.6.
`CC(C)N(Cc1nc(-c2ccccc2)no1)C(=O)c1ccc(Br)o1` gave CYP2C9 inh 64*, F-actin modifier 6, E-sel TNF inh 4, CYP2C19 activ 0.3, CYP2C19 inhib 73* and CYP2C9 activ 0.4.
Screening COc1ccc(CNC(=O)CCCn2c(SCC#N)nc3cc4c(cc3c2=O)OCO4)cc1 returned CYP2C9 inh 80*, F-actin modifier -23, E-sel TNF inh -21, CYP2C19 activ 0.5, CYP2C19 inhib 54* and CYP2C9 activ 0.2.
For O=S(=O)(c1ccc2nc(Cc3cccc(C(F)(F)F)c3)[nH]c2c1)N1CCOCC1 the results were CYP2C9 inh 86*, F-actin modifier 3, E-sel TNF inh 3, CYP2C19 activ 0.3, CYP2C19 inhib 67* and CYP2C9 activ 0.1.
`O=C(NC1CCCC1)c1sc(=S)n2c1[nH]c(=O)c1ccccc12` gave CYP2C9 inh 93*, F-actin modifier 20, E-sel TNF inh -16, CYP2C19 activ 0.7, CYP2C19 inhib 28 and CYP2C9 activ 0.1.
N#C/C(=C/c1ccc(Sc2nc3ccccc3[nH]2)o1)c1ccccc1F was read as CYP2C9 inh 90*, F-actin modifier 5, E-sel TNF inh 12, CYP2C19 activ 0.1, CYP2C19 inhib 95* and CYP2C9 activ 0.1.
